Only some compounds are listed: those with a hit (about 7.4% of all), similar ones and a draw of the others.
p53 reactivation: qHTS assay for re-activators of p53 using a Luc reporter | H1299 p53-A138V BP100-luciferase reporter, luminescence, 24 h | Potency, µM (top dose mostly 92.2 µM), without a hit: top-dose activity change, positive = activation, most hits filed as activators | 320,000 compounds, 0.063% hits; also: % of control where 0% means no effect; nearly all actives have a fitted effect of over 45% in size
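H1299 (p53-null), stable ts p53-A138V + BP100-Luc; 1000 cells/well, Opti-MEM/10% FBS; cpd 4 pt, 1:5; 24 h, 37 deg C, 5% CO2; detection reagent 10 min RT; luminescence.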
Rab9 prom act: qHTS Assay for Rab9 Promoter Activators; Huh7 Rab9 promoter-luciferase reporter, luminescence, 24 h; Potency, µM (top dose mostly 9.22 µM), inactives show top-dose activation, negative = inhibition, hits mostly activators; 320,000 compounds, 2.8% hits; also: % of control where 0% means no effect; nearly all actives have a fitted effect of over 60% in size
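Rab9 promoter-driven luciferase in stably transfected Huh7 cells; 1500 cells/well rested 2 h, exposed to compound in DMSO for 24 h at 37 °C, 5% CO2. Luminescence read 10 min after adding luciferase reagent at ambient temperature.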
SMN2 splice up: qHTS Assay for Enhancers of SMN2 Splice Variant Expression; AID 1458, 2008; Potency, µM (top dose mostly 46.1 µM), without a hit: top-dose activity change, positive = activation, hits mostly activators; HEK293 SMN2-luciferase splicing reporter, luminescence, 30-36 h; 210,000 compounds, 2.8% hits; also: % of control where 0% means no effect; nearly all actives have a fitted effect of over 55% in size
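HEK293 cells carry an SMN2 minigene-luciferase reporter in which exon 7 inclusion puts luciferase in frame. Cells were seeded at 2000 cells/well, attached for 10-12 hours, then exposed to compounds for 30-36 hours at 37C before ONE-Glo luminescence.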
FLuc counter: qHTS profiling assay for firefly luciferase inhibitor/activator using purifed enzyme and Km concentrations of substrates (counterscreen for miR-21 project); Luciferin 4-monooxygenase (Photinus pyralis), P08659; purified FLuc, Km substrates, luminescence inhibition; Potency, µM (doses to about 57.5 µM), inactives show at the top dose activity change, negative = inhibition, usual class: inhibitors; 360,000 compounds, 6.9% hits;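 also: plate controls were vehicle for no effect and reference inhibitor for full effect; nearly all actives have a fitted effect of over 55% in size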
Target sequence (P08659 whole entry, looked up): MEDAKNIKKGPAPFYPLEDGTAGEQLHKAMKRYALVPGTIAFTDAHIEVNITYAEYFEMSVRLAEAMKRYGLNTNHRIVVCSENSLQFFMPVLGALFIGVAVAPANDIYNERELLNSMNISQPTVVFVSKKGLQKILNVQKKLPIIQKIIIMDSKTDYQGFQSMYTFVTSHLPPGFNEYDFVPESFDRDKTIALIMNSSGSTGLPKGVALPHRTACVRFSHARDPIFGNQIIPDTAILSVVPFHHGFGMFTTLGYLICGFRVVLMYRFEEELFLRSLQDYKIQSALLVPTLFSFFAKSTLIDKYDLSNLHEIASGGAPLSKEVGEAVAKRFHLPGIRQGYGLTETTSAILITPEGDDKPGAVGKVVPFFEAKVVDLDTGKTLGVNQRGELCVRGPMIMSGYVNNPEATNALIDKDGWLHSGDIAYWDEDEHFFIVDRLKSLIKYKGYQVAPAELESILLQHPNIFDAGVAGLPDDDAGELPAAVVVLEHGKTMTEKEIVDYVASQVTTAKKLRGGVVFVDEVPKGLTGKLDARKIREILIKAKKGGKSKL
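Purified P. pyralis luciferase, 10 nM final, with Km-level 10 uM D-luciferin and 10 uM ATP in 50 mM Tris acetate pH 7.5, 10 mM Mg acetate, 0.01% Tween-20, 0.05% BSA; 6-point qHTS titration about 60 µM downward; luminescence read.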
NPC1 prom act: qHTS Assay for NPC1 Promoter Activators | AID 485313, 2010 | Huh7 NPC1 promoter luciferase reporter, 24 h | 320,000 compounds, 2.4% hits | Potency, µM (doses to about 9.22 µM), inactives show at the highest dose activation, hits mostly activators; also: % of control where 0% means no effect; nearly all actives have a fitted effect of over 60% in size
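Luciferase expression driven by the NPC1 promoter was measured in stably transfected Huh7 cells after a 24 h compound incubation, using a luciferase reagent and a luminescence read.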
ELG1 genotox: qHTS screen for small molecules that induce genotoxicity in human embryonic kidney (HEK293T) cells expressing luciferase-tagged ELG1; HEK293T ELG1-luciferase reporter, luminescence, 16 h; Potency, µM (series often up to 46 µM), for the others: top-dose activity change, positive = activation, most hits filed as activators; 330,000 compounds, 1.3% hits; AID 504466, 2011; also: % of control where 0% means no effect; nearly all actives have a fitted effect of over 60% in size
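DMSO vehicle served as control against compound-treated ELG1-luciferase HEK293T cells; exposure lasted 16 hr at 37 °C and 5% CO2, followed by ONE-Glo luminescence detection after 30 min.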
Numbers without * were called inactive; ? = inconclusive; / = no result shown; [ ] = remark or other dose. Calls follow the shape of the dose curve; as a rule, active = well fitted curve in the direction sought with a large enough effect; inconclusive = small, poorly fitted or top-dose-only effect, or another doubt; inactive = no such curve, though single readings can be large; an effect the other way counts as inactive or inconclusive. Potency is read from the fitted curve at half-maximal effect.

SMILES	p53 reactivation	Rab9 prom act	SMN2 splice up	FLuc counter	NPC1 prom act	ELG1 genotox
CC(=NC1CCCCC1)C1=C(O)c2ccccc2C1=O	?	2.82µM*	15.8µM*	3.38µM*	2.82µM*	?
CCOc1cc(/C=N/Nc2nnc(C)n2N)ccc1O	-14.0%	0.4%	/	2.9%	0.3%	-3.9%
COc1ccc(CNC(=O)c2cc(S(=O)(=O)N3CCCCC3)ccc2Cl)cc1OC	-7.2%	/	/	/	/	-5.4%
COc1ccc(C)c2sc(=NC(=O)C(C)C)n(C)c12	2.9%	2.2%	-16.4%	-0.5%	6.3%	2.3%
CS(=O)(=O)N1CCC2(CCCN(Cc3ccc(C#N)cc3)C2)CC1	/	/	-17.1%	/	/	/
COC(=O)c1c(N)sc(C(=O)NCCc2ccccc2)c1C	-5.8%	?	/	0.0953µM*	?	0.231µM*
C/C(=N\NC(=O)c1nnn(-c2nonc2N)c1C(C)C)c1ccncc1	-4.2%	-12.8%	/	-0.1%	15.6%	-4.6%
N[C@@H](Cc1ccc(O)cc1)C(=O)Nc1ccc2ccccc2c1	?	16.5%	/	?	27.0%	6.5%
CC(C)(C)/C=N/NC(=O)CNC(=O)c1ccc2c(c1)OCCO2	16.3%	-0.4%	-52.1%	-0.3%	-3.8%	-0.6%
CCc1c(C)nc(SCC(=O)c2cccs2)c(C#N)c1C	?	?	15.8µM*	2.69µM*	3.16µM*	9.2µM*
O=C(NCc1ccco1)c1noc2c1CCCC2	?	26.7%	-3.1%	-10.2%	17.2%	2.2%
CCn1nc(NS(=O)(=O)c2ccccc2)c2cc3ccc(C)cc3nc21	-2.6%	-5.8%	/	?	-3.7%	0.3%
COC(=O)Cn1c(=NC(=O)c2cc(OC)cc(OC)c2)sc2cc(OC)ccc21	-14.2%	2.2%	1.7%	11.0%	-3.2%	-4.8%
CCCc1ccc2oc(C(=O)NCCc3nc(C(=O)OCC)cs3)c(C)c2c1	/	2µM*	/	13.5µM*	3.98µM*	13.8%
Cc1cccc(C)c1OCC(=O)Nc1cccc(C(=O)O)c1	-5.2%	2.51µM*	6.31µM*	2.13µM*	1.41µM*	?
COc1ccc(CCNC(=O)Cn2nc(C)n3c(cc4cc(F)ccc43)c2=O)cc1OC	/	/	-9.2%	-0.5%	/	/
C[C@H]1CC(C)(C)C[C@@](OCCN2CCCCC2)(c2ccccc2)C1	/	/	-20.9%[9.22 µM]	/	/	/
CCn1nc(NS(=O)(=O)c2ccc(NC(C)=O)cc2)c2cc3cc(C)ccc3nc21	9.6%	5.4%	/	10.7µM*	8.7%	12.0%
COc1ccccc1-c1ccc(/C=C2\C=CC(=O)O2)o1	11.2%	-9.3%	/	7.57µM*	-0.5%	11.6%
CCc1cc2c(SCC(=O)c3ccccc3)ncnc2s1	24.0%	1.5%	8.91µM*	?	19.5%	?
O=C(NCc1cccs1)c1cc(-c2cccs2)on1	?	3.55µM*	?	?	3.55µM*	?
CCN1C(=O)c2ccc(C(=O)Nc3cccc(C(=O)O)c3)cc2C1=O	6.3%	?	/	0.269µM*	17.6%	2.5%
COCCNC(=O)/C(C#N)=C/c1ccc(N2CCOCC2)o1	12.0%	-2.1%	8.1%	-9.9%	1.0%	-1.0%
CCOc1ccc(Nc2ncnc3c2cnn3-c2ccccc2)cc1	7.5%	24.7%	-2.2%	4.6%	21.3%	18.4µM*
COc1ccc(C(c2c(O)ccc3ccccc23)N2CCOCC2)c(OC)c1 (stereo not given)	-15.2%	3.5%	?	12µM*	-3.0%	?
SMILES	p53 reactivation	Rab9 prom act	SMN2 splice up	FLuc counter	NPC1 prom act	ELG1 genotox
c1ccc2cc(OCc3nc4ccccc4[nH]3)ccc2c1	?	2µM*	2.82µM*	1.9µM*	2.24µM*	?
CCc1ccc(-n2nc(CO)c(C(=O)NCC(c3ccccc3)c3ccccc3)n2)cc1	/	/	-0.9%	-1.2%	/	/
COC(=O)CS	/	/	-2.0%	/	/	/
Cc1cc2n(n1)C(c1ccc3c(c1)OCO3)Nc1c(C)cccc1-2 (stereo not given)	-9.7%	-2.2%	3.98µM*	-6.9%	-1.3%	-3.6%
CSCCC1NC(=O)N(CC(=O)Nc2ccc(N3CCCCC3)cc2)C1=O (stereo not given)	8.1%	-5.6%	-9.1%	12µM*	11.2%	0.6%
COc1cccc(CNC(=O)c2cccc(-n3c(C)nc4cccnc43)c2)c1OC	/	/	/	-2.3%	/	/
O=C(Cn1nnc(-c2ccc(Cl)cc2)n1)N1CCN(C(=O)c2ccco2)CC1	-4.8%	-3.1%	/	1.3%	0.1%	0.9%
CC(=O)Nc1ccc(C(=O)OCc2ccccc2Br)cc1	1.4%	?	8.7%	?	6.7%	15.1%
COc1ccc2nc(NC(=O)CCNC(=O)c3ccco3)sc2c1	?	3.16µM*	/	12µM*	3.16µM*	?
Cc1ccc(C(=O)c2cc3ccccc3o2)cc1C	?	3.55µM*	?	4.78µM*	2.24µM*	16.4µM*
CN(/N=C/C=C/c1ccccc1)c1cc(=O)n(C)c(=O)[nH]1	2.6%	15.7%	9.6%	-19.2%	10.6%	-2.6%
Cn1c(=O)[nH]c(=O)c2c1nc1n(CCO)c(-c3ccccc3)cn21	/	/	-1.9%	3.1%	/	/
Cc1noc(C)c1S(=O)(=O)N(C)C[C@H]1Oc2c(NC(=O)C3CCCCC3)cccc2C(=O)N([C@H](C)CO)C[C@@H]1C	-0.2%	/	/	/	/	2.5%
COc1ccc2c(n1)Sc1nc3ccccc3nc1N2	?	2.24µM*	/	2.13µM*	?	8.2µM*
Cc1ccc2nc(-c3ccc(Cl)c(NC(=O)COc4cccc(C)c4C)c3)oc2c1	/	/	?	4.78µM*	/	/
CCOc1ccc2nc(SC3CC(=O)N(c4ccc(C)cc4)C3=O)sc2c1 (stereo not given)	11.0%	-4.8%	-91.6%	4.4%	1.9%	-1.1%
CCOC(=O)C1=C(C)N(c2ccc(C)cc2)C(=O)/C1=C\c1ccc(O)c(OC)c1	-15.0%	-7.8%	/	-11.3%	-13.2%	2.5%
CCCNC(=O)Nc1nc2ccccc2s1	11.9%	2.51µM*	/	9.53µM*	2.24µM*	?
Cc1sc2ncnc(N3CCC(C(=O)Nc4nc(-c5cccs5)cs4)CC3)c2c1C	?	-19.9%	/	10.7µM*	-21.1%	1.1%
Fc1ccc(C2=NC(c3cccc(C(F)(F)F)c3)=Nc3ccccc3N2)cc1	/	/	-10.1%	5.4%	/	/
COc1cc(N/N=C/c2ccccc2O)ncn1	?	?	?	15.1µM*	?	23.1µM*
Cc1ccccc1-c1nc2cc(NC(=O)Cc3ccc(Cl)cc3)ccc2o1	/	/	-3.6%	-10.2%	/	/
COc1ccc2c(c1)C(=O)c1ccccc1CO2	?	3.16µM*	?	6.01µM*	3.98µM*	?
O=C(Nc1nc2ccc([N+](=O)[O-])cc2s1)c1c(F)cccc1F	2.5%	18.8%	?	8.49µM*	22.9%	-1.1%
CC(C)COc1ncnc2c1sc1nc3c(cc12)COC(C)(C)C3	7.9%	3.16µM*	/	23.9µM*	3.98µM*	?
CSc1ncccc1C(=O)OCC(=O)c1ccc(C)s1	18.2%	/	/	/	/	1.5%

Assay outcomes deposited in PubChem by National Center for Advancing Translational Sciences (NCATS).
